Assay results from PubChem BioAssay (EPA / NIEHS).
Active and inactive are the calls of the source. The calls were made as follows: active = hit-call score of the fitted dose curve at least 0.9, where 1 is the maximum; inactive = score below 0.9.

Tests used:
[1] = APR_HepG2_CellCycleArrest_24hr: Apredica 24-hour HepG2 Assay for Cell Cycle Arrest (AID 2282905); details: imaging, actives raise or lower the signal;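 also: cell cycle arrest scored as ratio of 2N to 4N nuclear DNA content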
How it was run: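 HepG2, 24 hr dosing, 10-pt 0.39–200 uM in duplicate, 0.5% DMSO. Fixed 3.7% formaldehyde, permeabilized 0.5% Triton X-100, Hoechst 33342 2 ug/mL. Imaged 20x; nuclear DNA content quantified; bidirectional fit vs DMSO.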

[2] = APR_HepG2_NuclearSize_24hr: Apredica 24-hour HepG2 Assay for Nuclear Size (AID 2282907); details: high-content imaging, actives raise or lower the signal
How it was run: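 HepG2, 24 hr dosing, 10-pt 0.39–200 uM, duplicates, 0.5% DMSO final; 3.7% formaldehyde fix, 0.5% Triton X-100; Hoechst 33342 nuclear stain; ArrayScan HCS, Cell Cycle analysis → nuclear size; bidirectional fit vs DMSO.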

[3] = APR_HepG2_CellLoss_24hr: Apredica 24-hour HepG2 Assay for Cell Loss (AID 2282908); details: high-content imaging;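 as to AC50: fit in both directions so a hit may be cell loss or gain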
How it was run: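 10-pt dose, 0.39–200 uM, n=2/plate; DMSO 0.5% v/v final as negative control. Fix 3.7% formaldehyde 30 min RT, permeabilize 0.5% Triton X-100, stain Hoechst 33342 2 ug/mL, image 20x. Nuclear count, bidirectional fit vs DMSO.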

[4] = APR_HepG2_MicrotubuleCSK_24hr: Apredica 24-hour HepG2 Assay for Microtubule CSK Stabilty (AID 2282909); details: HepG2 microtubule cytoskeleton imaging, actives raise or lower the signal
How it was run: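 Human liver HepG2, 24 h dosing, 0.39–200 uM ×10 conc, dup, 0.5% DMSO. 3.7% formaldehyde fix, 0.5% Triton perm, anti-alpha-tubulin (1:200)/Cy5 secondary + Hoechst. HCS imaging, 6 fields/well; gain/loss fit vs DMSO.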

[5] = APR_HepG2_MitoticArrest_24hr: Apredica 24-hour HepG2 Assay for Mitotic Arrest (AID 2282910); details: high-content imaging, actives raise or lower the signal
How it was run: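 HepG2 human liver cells were exposed to compounds at 0.39–200 uM (10 concentrations, duplicate) in 0.5% v/v DMSO for 24 hr, then fixed and immunostained for phospho-histone H3 with Hoechst 33342. Mitotic arrest came from HCS fluorescent imaging, fitted bidirectionally against DMSO.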

[6] = APR_HepG2_MitoMembPot_24hr: Apredica 24-hour HepG2 Assay for Mitochondrial Membrane Potential (AID 2282911); details: imaging, actives raise or lower the signal
How it was run: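 Cells are dosed for 24 hr across 0.39 to 200 uM with solvent held at 0.5% DMSO. They are then stained with 250 nM MitoTracker Red CMXRos for 30 min, fixed in 3.7% formaldehyde and imaged.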

[7] = APR_HepG2_MitoMass_24hr: Apredica 24-hour HepG2 Assay for Mitochondrial Mass (AID 2282912); details: high-content imaging, actives raise or lower the signal
How it was run: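 Mitochondrial mass is read as MitoTracker Red fluorescence intensity from automated imaging, with bidirectional curve fitting relative to DMSO. HepG2 cells received compound (0.39–200 uM, 0.5% DMSO final) for 24 hr and were dye-loaded (250 nM, 30 min) before formaldehyde fixation.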

[8] = APR_HepG2_p53Act_24hr: Apredica 24-hour HepG2 Assay for p53 Activation (AID 2282913); details: high-content imaging, actives raise or lower the signal;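 also: p53 protein immunofluorescence averaged per cell in HepG2 with Hoechst nuclei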
How it was run: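 Human HepG2 liver cells; 24 hr cpd treatment, 0.39–200 uM, 0.5% DMSO final. Fixed in 3.7% formaldehyde, permeabilized with 0.5% Triton X-100, stained with anti-p53/Cy5 plus Hoechst 33342. Six images per well at 20x; gain or loss vs DMSO.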

[9] = APR_HepG2_CellCycleArrest_72hr: Apredica 72-hour HepG2 Assay for Cell Cycle Arrest (AID 2282914); details: high-content imaging, actives raise or lower the signal
How it was run: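 Read-out is Hoechst-stained nuclear DNA content measured by automated fluorescence imaging (20x, six images per well), fitted in both directions relative to DMSO. Human HepG2 liver cells received 0.39–200 uM compound for 72 hr at 0.5% v/v DMSO.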

[10] = APR_HepG2_CellLoss_72hr: Apredica 72-hour HepG2 Assay for Cell Loss (AID 2282915); details: high-content imaging
How it was run: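 HepG2 cells were exposed for 72 hr to compounds at 0.39–200 uM (ten concentrations, duplicate) in 0.5% v/v final DMSO. Nuclei were stained with Hoechst 33342 after 3.7% formaldehyde fixation, imaged at 20x, and counted; fits bidirectional versus DMSO.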

[11] = APR_HepG2_P-H2AX_72hr: Apredica 72-hour HepG2 Assay for H2AX Phosphorylation (AID 2282916); details: imaging, actives raise or lower the signal;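 also: phospho-histone H2A.x immunostain intensity per cell marking DNA damage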
How it was run: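 HepG2; cpd 0.39–200 uM ×10 conc, duplicates; 0.5% DMSO; 72 hr. Fix 3.7% formaldehyde 30 min RT, 0.5% Triton X-100 10 min. Anti-phospho-H2A.x 1:200 + Hoechst 2 ug/mL, 60 min RT; ArrayScan imaging.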

[12] = APR_HepG2_MitoMembPot_72hr: Apredica 72-hour HepG2 Assay for Mitochondrial Membrane Potential (AID 2282917); details: imaging, actives raise or lower the signal
How it was run: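 HepG2 cells exposed 72 h to compounds at 0.39–200 uM (0.5% v/v DMSO, duplicates); MitoTracker Red CMXRos 250 nM loaded 30 min before 3.7% formaldehyde fixation, imaged by HCS fluorescence. Bidirectional fit versus DMSO.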

[13] = APR_HepG2_MitoticArrest_72hr: Apredica 72-hour HepG2 Assay for Mitotic Arrest (AID 2282918); details: high-content imaging, actives raise or lower the signal
How it was run: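 Read-out is phospho-histone H3 immunofluorescence with Hoechst nuclear segmentation, imaged at 20x. Human HepG2 liver cells received ten concentrations (0.39–200 uM, final DMSO 0.5% v/v) for 72 hr before fixation. Gain or loss of signal was fitted relative to DMSO.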

[14] = APR_HepG2_MicrotubuleCSK_72hr: Apredica 72-hour HepG2 Assay for Microtubule CSK Stabilty (AID 2282919); details: HepG2 microtubule cytoskeleton, high-content imaging, actives raise or lower the signal
How it was run: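 HepG2 human liver cells were dosed for 72 h at ten concentrations from 0.39 to 200 uM in duplicate (0.5% v/v DMSO final). Fixed, permeabilized cells were immunostained for alpha-tubulin (Cy5) with a Hoechst counterstain and imaged at 20x.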

[15] = APR_HepG2_P-H2AX_24hr: Apredica 24-hour HepG2 Assay for H2AX Phosphorylation (AID 2282920); details: high-content imaging, actives raise or lower the signal
How it was run: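 HepG2, 24 hr, cpd 0.39–200 uM (10 conc, duplicate), DMSO 0.5% v/v final. Fix 3.7% formaldehyde, Triton X-100 permeabilize, anti-phospho-H2A.x 1:200 + Hoechst 2 ug/mL. Imaged, bidirectional fit vs DMSO.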

[16] = APR_HepG2_StressKinase_72hr: Apredica 72-hour HepG2 Assay for Stress Kinase (AID 2282921); details: HepG2 stress kinase (phospho-c-Jun) imaging, actives raise or lower the signal
How it was run: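 Dose 0.39–200 uM (10 pts, duplicate), 0.5% DMSO; 72 h; fix 3.7% formaldehyde 30 min RT; Triton permeabilize; anti-phospho-c-Jun/Cy3 + Hoechst 60 min RT; image 20x; fit gain/loss vs DMSO.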

[17] = APR_HepG2_p53Act_72hr: Apredica 72-hour HepG2 Assay for p53 Activation (AID 2282923); details: high-content imaging, actives raise or lower the signal;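 also: average cellular p53 protein immunofluorescence intensity in HepG2 cells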
How it was run: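 10-pt conc. 0.39–200 uM, duplicate, 0.5% DMSO; 72 hr exposure; 3.7% formaldehyde fix, 0.5% Triton perm; sheep anti-p53/Cy5 + Hoechst; ArrayScan 20x, 6 images/well; gain/loss fit vs DMSO.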

[18] = APR_HepG2_MitoMass_72hr: Apredica 72-hour HepG2 Assay for Mitochondrial Mass (AID 2282924); details: high-content imaging, actives raise or lower the signal;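 also: MitoTracker Red CMXRos stain intensity per cell imaged as mitochondrial mass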
How it was run: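 HepG2 cells were exposed for 72 hr to compounds at 0.39–200 uM (ten concentrations, duplicate, 0.5% v/v DMSO final). Live cells were stained with 250 nM MitoTracker Red CMXRos for 30 min, then fixed in 3.7% formaldehyde and imaged by HCS fluorescence.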

[19] = APR_HepG2_NuclearSize_72hr: Apredica 72-hour HepG2 Assay for Nuclear Size (AID 2282925); details: high-content imaging, actives raise or lower the signal
How it was run: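 HepG2 cells were exposed to compounds at ten concentrations from 0.39 to 200 uM (duplicate, 0.5% DMSO final) for 72 hr. After fixation in 3.7% formaldehyde, nuclei were stained with Hoechst 33342 (2 ug/mL) and imaged at 20x.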

[20] = APR_HepG2_StressKinase_24hr: Apredica 24-hour HepG2 Assay for Stress Kinase (AID 2282922); details: HepG2 stress kinase (phospho-c-Jun) imaging, actives raise or lower the signal
How it was run: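 HepG2 cells exposed 24 hr to compound at 0.39–200 uM (10 concentrations, duplicate), 0.5% v/v DMSO final. Fixed in 3.7% formaldehyde, permeabilized with Triton X-100, immunolabeled for phospho-c-Jun with Hoechst 33342; HCS fluorescence imaging, bidirectional fit versus DMSO.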

Measured: AC50

CN(C)C(=O)NC1(c2ccccc2)CCN(CCC[C@]2(c3ccc(Cl)c(Cl)c3)CCCN(C(=O)c3ccccc3)C2)CC1
inactive: [2] | [6] | [9] | [14] | [18] | [19]
active: [1] 24.7 µM | [3] 24.9 µM | [4] 8.32 µM | [5] 16.3 µM | [7] 15.4 µM | [8] 14.8 µM | [10] 16 µM | [11] 15.1 µM | [12] 25.4 µM | [13] 9.82 µM | [15] 22.5 µM | [16] 25 µM | [17] 10.3 µM

CCC(C)N(C)C(=O)c1cc2ccccc2c(-c2ccccc2Cl)n1 (stereo not given)
inactive: [1] | [2] | [4] | [6] | [9] | [11] | [14] | [16] | [17]
active: [3] 64.9 µM | [5] 66.8 µM | [7] 82.4 µM | [8] 66.9 µM | [10] 73.1 µM | [12] 67.7 µM | [13] 65.8 µM | [18] 66.4 µM

CC(C)OC(=O)C(C)(C)Oc1ccc(C(=O)c2ccc(Cl)cc2)cc1
active: [9] 100 µM | [10] 103 µM
inactive: [1] | [2] | [3] | [4] | [5] | [6] | [7] | [11] | [12] | [13] | [14] | [15] | [16] | [20] | [18]

CCCCC(CC)COP(=O)(OCC(CC)CCCC)OCC(CC)CCCC (stereo not given)
inactive: [1] | [2] | [4] | [6] | [7] | [9] | [12] | [16] | [18]
active: [3] 37.7 µM | [5] 48.2 µM | [8] 71.1 µM | [10] 37.3 µM | [11] 46.1 µM | [13] 31.5 µM | [14] 51.5 µM | [17] 42.5 µM
